The results in this text go back to the supplement of paper PMC11732987, “Enantioselective OTUD7B fragment discovery through chemoproteomics screening and high-throughput optimisation” (Communications Chemistry, 2025).

Unmarked numbers belong to inactive results.

Sequence of UniProt Q70CQ2 (Q70CQ2 whole entry): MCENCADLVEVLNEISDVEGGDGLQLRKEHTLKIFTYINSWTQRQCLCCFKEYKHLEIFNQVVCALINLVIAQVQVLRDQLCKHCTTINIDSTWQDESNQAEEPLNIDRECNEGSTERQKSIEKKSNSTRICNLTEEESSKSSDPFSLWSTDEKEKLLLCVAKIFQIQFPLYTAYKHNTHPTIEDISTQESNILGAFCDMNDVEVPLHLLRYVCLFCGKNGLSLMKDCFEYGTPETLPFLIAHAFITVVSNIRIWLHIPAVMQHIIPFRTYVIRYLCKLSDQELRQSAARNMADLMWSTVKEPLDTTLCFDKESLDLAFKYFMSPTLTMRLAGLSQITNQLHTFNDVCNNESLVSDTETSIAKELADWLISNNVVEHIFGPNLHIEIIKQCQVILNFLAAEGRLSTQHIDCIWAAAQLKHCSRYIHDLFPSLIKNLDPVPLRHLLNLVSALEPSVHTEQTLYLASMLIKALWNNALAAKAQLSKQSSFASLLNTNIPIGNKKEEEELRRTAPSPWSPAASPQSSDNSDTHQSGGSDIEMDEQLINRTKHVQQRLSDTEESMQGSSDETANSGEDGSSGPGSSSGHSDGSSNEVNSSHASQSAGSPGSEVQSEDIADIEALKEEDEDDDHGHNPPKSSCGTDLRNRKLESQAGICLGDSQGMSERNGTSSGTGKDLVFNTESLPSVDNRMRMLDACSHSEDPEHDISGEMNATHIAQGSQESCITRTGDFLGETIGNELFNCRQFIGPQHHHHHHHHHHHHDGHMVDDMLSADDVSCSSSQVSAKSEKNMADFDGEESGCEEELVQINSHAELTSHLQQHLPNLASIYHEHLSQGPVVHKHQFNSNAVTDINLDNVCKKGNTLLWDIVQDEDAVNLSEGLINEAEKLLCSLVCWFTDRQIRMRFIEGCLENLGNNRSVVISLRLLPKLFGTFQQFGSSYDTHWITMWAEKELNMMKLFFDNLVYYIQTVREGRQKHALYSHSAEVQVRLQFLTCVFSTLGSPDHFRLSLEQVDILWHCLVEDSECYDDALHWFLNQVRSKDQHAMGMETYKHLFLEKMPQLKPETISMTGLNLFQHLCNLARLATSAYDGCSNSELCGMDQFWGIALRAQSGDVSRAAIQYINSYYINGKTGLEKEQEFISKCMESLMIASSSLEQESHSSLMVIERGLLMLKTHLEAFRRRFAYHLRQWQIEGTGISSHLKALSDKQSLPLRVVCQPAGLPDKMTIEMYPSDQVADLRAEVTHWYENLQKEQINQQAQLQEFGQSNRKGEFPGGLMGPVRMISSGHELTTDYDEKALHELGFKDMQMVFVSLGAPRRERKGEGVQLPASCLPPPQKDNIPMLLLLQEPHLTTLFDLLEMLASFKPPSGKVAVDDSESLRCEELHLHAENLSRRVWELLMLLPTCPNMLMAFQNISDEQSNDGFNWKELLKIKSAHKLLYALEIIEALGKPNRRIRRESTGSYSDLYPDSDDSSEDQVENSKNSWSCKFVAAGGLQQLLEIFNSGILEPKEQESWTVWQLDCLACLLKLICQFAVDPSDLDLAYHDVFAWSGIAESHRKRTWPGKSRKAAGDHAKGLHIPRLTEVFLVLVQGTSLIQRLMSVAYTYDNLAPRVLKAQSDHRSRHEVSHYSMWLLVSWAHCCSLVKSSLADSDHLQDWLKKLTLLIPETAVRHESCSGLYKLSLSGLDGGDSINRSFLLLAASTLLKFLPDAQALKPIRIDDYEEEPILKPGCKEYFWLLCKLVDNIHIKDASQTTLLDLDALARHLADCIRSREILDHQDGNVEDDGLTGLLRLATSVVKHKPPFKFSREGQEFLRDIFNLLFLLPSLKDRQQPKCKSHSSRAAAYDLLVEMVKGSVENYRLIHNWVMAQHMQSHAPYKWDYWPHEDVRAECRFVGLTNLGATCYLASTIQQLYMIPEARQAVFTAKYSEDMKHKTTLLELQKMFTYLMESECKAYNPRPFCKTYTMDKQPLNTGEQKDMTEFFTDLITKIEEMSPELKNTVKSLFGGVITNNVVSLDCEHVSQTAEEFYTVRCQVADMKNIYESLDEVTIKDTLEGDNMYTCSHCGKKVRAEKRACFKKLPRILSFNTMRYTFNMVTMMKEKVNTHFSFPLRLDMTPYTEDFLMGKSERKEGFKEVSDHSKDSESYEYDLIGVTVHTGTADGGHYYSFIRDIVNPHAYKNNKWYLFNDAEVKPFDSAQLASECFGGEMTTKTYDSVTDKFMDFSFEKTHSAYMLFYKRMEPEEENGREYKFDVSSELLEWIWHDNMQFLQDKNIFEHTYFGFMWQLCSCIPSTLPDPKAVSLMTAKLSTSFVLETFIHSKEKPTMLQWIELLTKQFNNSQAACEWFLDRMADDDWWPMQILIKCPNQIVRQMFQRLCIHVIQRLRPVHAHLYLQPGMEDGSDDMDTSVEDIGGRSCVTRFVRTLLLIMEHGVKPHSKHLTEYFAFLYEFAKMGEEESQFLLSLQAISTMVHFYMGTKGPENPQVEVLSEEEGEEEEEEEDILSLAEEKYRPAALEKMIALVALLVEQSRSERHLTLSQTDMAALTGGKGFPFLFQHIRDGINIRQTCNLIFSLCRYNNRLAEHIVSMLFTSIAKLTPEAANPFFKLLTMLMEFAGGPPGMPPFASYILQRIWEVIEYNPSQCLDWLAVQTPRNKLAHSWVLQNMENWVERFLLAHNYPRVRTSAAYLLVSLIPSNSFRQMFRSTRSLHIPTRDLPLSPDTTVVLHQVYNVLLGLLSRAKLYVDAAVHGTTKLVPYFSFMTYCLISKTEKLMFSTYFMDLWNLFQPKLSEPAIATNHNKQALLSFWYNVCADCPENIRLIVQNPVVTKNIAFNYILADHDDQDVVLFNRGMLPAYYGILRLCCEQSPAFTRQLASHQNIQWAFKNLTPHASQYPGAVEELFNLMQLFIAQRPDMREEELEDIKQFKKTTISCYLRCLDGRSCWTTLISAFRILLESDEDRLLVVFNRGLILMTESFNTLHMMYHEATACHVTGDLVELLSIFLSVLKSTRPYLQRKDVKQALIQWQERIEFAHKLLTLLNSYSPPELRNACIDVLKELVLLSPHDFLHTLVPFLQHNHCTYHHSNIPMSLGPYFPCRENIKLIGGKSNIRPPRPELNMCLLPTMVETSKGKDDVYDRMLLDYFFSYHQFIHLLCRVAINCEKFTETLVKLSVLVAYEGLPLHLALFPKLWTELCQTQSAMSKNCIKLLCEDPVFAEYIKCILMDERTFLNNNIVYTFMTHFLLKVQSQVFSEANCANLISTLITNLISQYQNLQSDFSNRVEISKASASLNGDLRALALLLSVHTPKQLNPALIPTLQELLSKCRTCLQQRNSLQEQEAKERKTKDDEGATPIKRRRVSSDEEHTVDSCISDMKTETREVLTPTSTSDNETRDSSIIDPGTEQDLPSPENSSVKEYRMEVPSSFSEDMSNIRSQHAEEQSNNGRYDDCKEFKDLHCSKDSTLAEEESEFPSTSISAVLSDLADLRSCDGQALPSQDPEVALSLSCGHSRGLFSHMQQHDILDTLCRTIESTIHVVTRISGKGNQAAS
Sequence of UniProt Q9P2H5 (Q9P2H5 whole entry): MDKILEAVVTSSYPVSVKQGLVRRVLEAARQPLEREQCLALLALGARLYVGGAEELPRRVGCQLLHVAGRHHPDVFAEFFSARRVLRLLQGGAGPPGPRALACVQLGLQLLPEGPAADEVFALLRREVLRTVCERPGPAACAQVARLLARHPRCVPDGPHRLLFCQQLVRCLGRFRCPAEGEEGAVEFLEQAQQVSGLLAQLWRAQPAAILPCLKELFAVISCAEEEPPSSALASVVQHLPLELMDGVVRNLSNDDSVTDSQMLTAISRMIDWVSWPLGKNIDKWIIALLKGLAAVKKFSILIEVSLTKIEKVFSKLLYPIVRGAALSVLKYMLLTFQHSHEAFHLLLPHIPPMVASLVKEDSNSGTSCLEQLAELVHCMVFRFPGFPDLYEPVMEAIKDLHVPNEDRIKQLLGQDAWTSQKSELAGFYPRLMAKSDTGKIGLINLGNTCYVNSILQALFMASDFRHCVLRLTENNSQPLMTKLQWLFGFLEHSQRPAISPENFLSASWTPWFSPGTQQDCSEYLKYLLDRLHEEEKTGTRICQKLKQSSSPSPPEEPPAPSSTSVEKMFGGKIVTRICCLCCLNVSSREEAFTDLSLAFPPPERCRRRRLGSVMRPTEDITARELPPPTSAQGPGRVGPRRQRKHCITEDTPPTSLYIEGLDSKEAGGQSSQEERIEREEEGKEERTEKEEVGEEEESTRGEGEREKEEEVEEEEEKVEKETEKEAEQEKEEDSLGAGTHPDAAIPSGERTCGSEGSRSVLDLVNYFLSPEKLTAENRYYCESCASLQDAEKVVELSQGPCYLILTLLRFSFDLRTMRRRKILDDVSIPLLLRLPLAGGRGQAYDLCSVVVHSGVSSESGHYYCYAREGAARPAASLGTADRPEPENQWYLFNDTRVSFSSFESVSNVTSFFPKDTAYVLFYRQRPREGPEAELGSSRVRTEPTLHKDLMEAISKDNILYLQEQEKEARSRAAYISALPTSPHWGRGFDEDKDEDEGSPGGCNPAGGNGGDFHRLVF
Sequence of UniProt P51665 (P51665 whole entry): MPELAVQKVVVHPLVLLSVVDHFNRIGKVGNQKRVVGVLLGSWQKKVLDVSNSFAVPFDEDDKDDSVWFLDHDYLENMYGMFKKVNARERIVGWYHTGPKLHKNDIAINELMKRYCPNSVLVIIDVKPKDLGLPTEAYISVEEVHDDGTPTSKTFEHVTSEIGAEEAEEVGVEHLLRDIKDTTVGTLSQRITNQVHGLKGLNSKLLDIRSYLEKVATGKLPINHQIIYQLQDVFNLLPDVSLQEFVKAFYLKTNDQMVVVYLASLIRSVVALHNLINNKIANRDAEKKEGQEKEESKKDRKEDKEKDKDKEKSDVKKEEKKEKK

Compound in the assay: ClCC(=O)N1CCCC1=O
Nature of the assay: log2 ratio of Biotin-Ahx-Ub-VS probe labelling (fragment/DMSO); higher = less target engagement (more negative = stronger competition), active = hit call of the paper (q ≤ 0.05, log2 ratio ≤ -1). The note with it: compound concentration: 200 uM; treatment time: 3 h. How it is done:
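Competitive ABPP in HEK293T cell lysate. Lysates were treated with each chloroacetamide fragment at 200 µM for 3 h, then with Biotin-Ahx-Ub-VS (0.5 µM, 1 h), NeutrAvidin-enriched and analysed by diaPASEF LC-MS/MS. Protein LFQ was median-normalised; average log2 ratio is fragment/DMSO from an unpaired t-test (n=3 treated, n=44 DMSO). Hits: q ≤ 0.05, log2 ratio ≤ -1, unique peptides ≥ 2.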
As to PRPF8 (UniProt Q6P2Q9), the “log2 ratio of Biotin-Ahx-Ub-VS probe labelling” value (“log2 ratio” below) is 0.106. Turning to USP8 (UniProt P40818), the “log2 ratio” value was -0.417. Regarding USP25 (UniProt Q9UHP3), the “log2 ratio” value was -0.183. As to UniProt Q9P2H5, the “log2 ratio” value is -0.151. For the target OTUB1 (UniProt Q96FW1), the “log2 ratio” value was -0.0612. As for PSMD7 (UniProt P51665), the “log2 ratio” value is -0.274. As for VCPIP1 (UniProt Q96JH7), the “log2 ratio” value is -0.53.

Consider USP34 (UniProt Q70CQ2), for which the “log2 ratio” value was -0.582.
